From article PMC6602471 come the findings set out here.

RUNX1, sequence (Q01196 whole entry): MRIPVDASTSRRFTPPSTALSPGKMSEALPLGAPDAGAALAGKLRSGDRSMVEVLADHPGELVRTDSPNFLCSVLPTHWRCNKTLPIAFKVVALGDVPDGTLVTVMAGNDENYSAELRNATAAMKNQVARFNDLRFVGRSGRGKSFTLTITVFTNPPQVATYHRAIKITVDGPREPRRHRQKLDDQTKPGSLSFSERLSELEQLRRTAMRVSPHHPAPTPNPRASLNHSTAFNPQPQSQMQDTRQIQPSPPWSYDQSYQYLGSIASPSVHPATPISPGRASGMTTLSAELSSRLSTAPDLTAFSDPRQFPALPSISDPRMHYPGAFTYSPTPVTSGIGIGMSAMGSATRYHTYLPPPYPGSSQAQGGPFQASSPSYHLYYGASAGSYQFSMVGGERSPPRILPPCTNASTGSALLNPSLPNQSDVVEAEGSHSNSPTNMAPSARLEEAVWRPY

The assay has as its target RUNX1 (Homo sapiens, UniProt Q01196 1-453). As to the kind of experiment: custom PBM; custom protein-binding microarray; buffer, salt, pH and temperature not stated; high values mean tight binding. As to conditions: dsDNA, one strand shown.
With “GCATACGGCTGACGGCAGCCACATACGCACACATACACATACACACATACACATACGCAC”, the binding signal is 10.9 log fluorescence intensity.
For the sequence “GCATACGGCTGACGTCAGCAACATACGCACACATACACATACACACATACACATACGCAC”, the binding signal is 10.9 log fluorescence intensity.
On to “GCGCACATTTCCTGTAAATCATACACGCACACATACACATACACACATACACATACGCAC”, for which the binding signal was 10.9 log fluorescence intensity.
The figure for “GCATACGGCTCACGTCAGCCACATACGCACACATACACATACACACATACACATACGCAC” is 10.9 log fluorescence intensity; for “CGCGCACTCTGTGCTTGCGCACATACGCACACATACACATACACACATACACATACGCAC” it is 10.9 log fluorescence intensity.
Turning to “GCGCACATTTCTCGTAAATCATACACGCACACATACACATACACACATACACATACGCAC”, the binding signal was 10.9 log fluorescence intensity.
Consider “CGCGCACTCTGTGGCTGCGCACATACGCACACATACACATACACACATACACATACGCAC”, for which the binding signal was 10.9 log fluorescence intensity.
As to “CGCGCAGTCTGTGGTTGCGCACATACGCACACATACACATACACACATACACATACGCAC”, the binding signal is 11.4 log fluorescence intensity.
For “GCGCACATTTCCCGTAAAGCATACACGCACACATACACATACACACATACACATACGCAC”, the binding signal was 11 log fluorescence intensity.
As to “GCGCACATTACCCGTAAATCATACACGCACACATACACATACACACATACACATACGCAC”, the binding signal was 10.9 log fluorescence intensity.
On to “CGCGCACTATGTGGTTGCGCACATACGCACACATACACATACACACATACACATACGCAC”, for which the binding signal is 11.3 log fluorescence intensity.
“GCATACGGCTGACGTCAGACACATACGCACACATACACATACACACATACACATACGCAC”: the binding signal is 10.9 log fluorescence intensity.
The figure for “GCATACGGCTGGCGTCAGCCACATACGCACACATACACATACACACATACACATACGCAC” is 11 log fluorescence intensity.
Regarding “CGCGCACTCTGTGGATGCGCACATACGCACACATACACATACACACATACACATACGCAC”, the binding signal was 10.9 log fluorescence intensity.
“GCATACGGCTGACTTCAGCCACATACGCACACATACACATACACACATACACATACGCAC”: the binding signal is 10.9 log fluorescence intensity.
In the case of “GCATACGGCAGACGTCAGCCACATACGCACACATACACATACACACATACACATACGCAC”, the binding signal is 11 log fluorescence intensity.
Turning to “GCGCACATTTCCAGTAAATCATACACGCACACATACACATACACACATACACATACGCAC”, the binding signal was 10.9 log fluorescence intensity.
In the case of “GCATACGGCTGACGTCATCCACATACGCACACATACACATACACACATACACATACGCAC”, the binding signal was 10.9 log fluorescence intensity.
Consider “GCGCACATTTCCCGCAAATCATACACGCACACATACACATACACACATACACATACGCAC”, for which the binding signal is 11.1 log fluorescence intensity.
For “CGCGCACCCTGTGGTTGCGCACATACGCACACATACACATACACACATACACATACGCAC”, the binding signal was 11.4 log fluorescence intensity.
As for “CGCGCACTCTGTGGTTGTGCACATACGCACACATACACATACACACATACACATACGCAC”, the binding signal is 11.3 log fluorescence intensity.
The result for “GCATACGGCTGACGTAAGCCACATACGCACACATACACATACACACATACACATACGCAC” reads 11 log fluorescence intensity; that for “GCATACGGCTGACCTCAGCCACATACGCACACATACACATACACACATACACATACGCAC”, 11 log fluorescence intensity.
“CGCGCCCTCTGTGGTTGCGCACATACGCACACATACACATACACACATACACATACGCAC”: the binding signal was 11.5 log fluorescence intensity.
Consider “GCATACTGCTGACGTCAGCCACATACGCACACATACACATACACACATACACATACGCAC”, for which the binding signal is 10.9 log fluorescence intensity.
On to “GCATACGGCCGACGTCAGCCACATACGCACACATACACATACACACATACACATACGCAC”, for which the binding signal was 11 log fluorescence intensity.
For the sequence “GCGCACATTTCCCGTACATCATACACGCACACATACACATACACACATACACATACGCAC”, the binding signal is 11 log fluorescence intensity.
“GCGCACCTTTCCCGTAAATCATACACGCACACATACACATACACACATACACATACGCAC”: the binding signal is 10.9 log fluorescence intensity.
In the case of “CGCGCACTGTGTGGTTGCGCACATACGCACACATACACATACACACATACACATACGCAC”, the binding signal was 11 log fluorescence intensity.
As to “GCATACGGCGGACGTCAGCCACATACGCACACATACACATACACACATACACATACGCAC”, the binding signal is 11 log fluorescence intensity.
Turning to “CGCGCACTCTGTGGTTGCGCACATACGCACACATACACATACACACATACACATACGCAC”, the binding signal was 11.7 log fluorescence intensity.
As for “GCATACGACTGACGTCAGCCACATACGCACACATACACATACACACATACACATACGCAC”, the binding signal is 11 log fluorescence intensity.
“CGCGCACACTGTGGTTGCGCACATACGCACACATACACATACACACATACACATACGCAC”: the binding signal is 11.2 log fluorescence intensity.
